Structures are written as SMILES. Activity calls are given as the source filed them. Rule for the calls: active = hit-call score of the fitted dose curve at least 0.9, where 1 is the maximum; inactive = score below 0.9.

From PubChem BioAssay (EPA / NIEHS) come the findings set out here.

Read-out in this experiment: matrix metalloproteinase-3 (MMP3), MMP3 (gene 4314)
Description: LTEA_HepaRG_MMP3: Life Technologies and Expression Analysis (LTEA) Assay for matrix metalloproteinase-3 (MMP3) using HepaRG (AID 2283519). The following applies: mRNA level, 48 h; actives raise or lower the signal. As to the method:
LTEA_HepaRG is a cell based, multiplexed-readout assay that uses HepaRG, a human liver cell line, with measurements taken at 48 hours after chemical dosing on a 96-well plate.LTEA_HepaRG_MMP3 is one of 102 assay component(s) measured in the LTEA HepaRG cell culture assay. It is a marker of Fibrosis.Data from the assay component LTEA_HepaRG_MMP3 was analyzed into 1 endpoint. This assay endpoint, LTEA_HepaRG_MMP3, was analyzed with bidirectional fitting relative to DMSO as the negative control and baseline of activity. Using a type of inducible reporter, measures of mRNA induction for gain or loss-of-signal activity can be used to understand regulation of transcription factor activity. To generalize the intended target to other relatable targets, this assay endpoint is annotated to the protease intended target family, where the subfamily is matrix metalloproteinase.
A total of 1060 chemcials from the ToxCast library were tested in eight-point concentration-response experiments. Cell culture and cytotoxicity assays were conducted at Thermo Fisher Scientific's Custom Services facility (Madison, WI). A single lot of human HepaRG cells (Thermo Fisher Scientific, Frederick, MD) was used for the cell culture experiments. 96-well format collagen type I coated plates of human HepaRG cells were prepared using established methods. Briefly, cryopreserved HepaRG cells were thawed, plated at a density of approximately 100,000 cells/well in HepaRG Thaw, Plate, and General Purpose media (HPRG770, Thermo Fisher Scientific), and incubated for 48 hours. 0.5% DMSO was selected as vehicle control to balance the requisite need of DMSO in HepaRG cultures to maintain differentiation (for example, baseline metabolism, proportions of hepatocytes vs. cholangiocytes), while enabling further hepatic receptor pathway activation (for example, PXR and CAR) in response to chemical exposure. 48 hours after plating, the culture medium was replaced with HepaRG Serum-Free Incudtion Media. Cells were exposed to each test chemical in duplicate and maintained in CO2 incubators for another 48 hours. Chemical plates were thawed to room temperature and 200x concentrations of treatment groups were prepared. 8-point conentration-reponse curves were made with the highest exposure at 100 uM, followed by half-log dilutions, all in 0.5% DMSO. Each test plate contained variouse controls, induction positive controls (1mM phenobarbital), cytotoxicity positive controls ([…] aflatoxin B1), vehicle controls (0.5% DMSO), and total lysis controls (0.5% DMSO). Cell morphology images were taken using an Essen IncuCyte FLR automated microscope, with six 96-well plates imaged in about 24 minutes. Images were captured and exported and JPEG files. Spent culture media was transfered to black-well plates for the LDH assay, and remaining media was sorted at -80 C for later use. Cells were treated with RLT buffer and frozen until shipped for gene expression analysis. Total RNA was isolated from the cell suspension in 75 uL of Buffer RLT (Qiagen, Germantown, MD 20874) by Quintiles/Expression Analysis (Durham, NC) using a custom isolation procedure. Total RNA from each plate well was transferred to a preamplification plate. Fluidigm's 96.96 Dynamic ArrayTM (Fluidigm, Amsterdam, the Netherlands) technology was used for gene expression analyses by quantitative reverse transcription polymerase chain reaction (qRT-PCR, performed by Quintiles/Expression Analysis, Durham, NC)89. Standard TaqManTM Assays (Applied Biosystems/ThermoFisher Scientific, Foster City, CA) were used to assess the expression of 93 genes selected based on their selectivity and sensitivity to important hepatic receptors known to be modulated by environmental chemicals; importance in human hepatocyte functionality; and hepatotoxicity. […]
As usually defined, the AC50 is the concentration giving half of the maximal activity seen. As to `O=C(CCCN1CCC(O)(c2ccc(Cl)cc2)CC1)c1ccc(F)cc1`, the concentration at half-maximal activity (AC50) was 12.5 µM (active).

With `O=C1NS(=O)(=O)c2ccccc21`, the molecule was classed as inactive.

Regarding `CCCCCCCCCCCCCCC`, the result was inactive.

With `CC(=O)Nc1ccc(O)cc1`, the outcome was inactive.

Take `CCCCc1oc2ccccc2c1C(=O)c1cc(I)c(OCCN(CC)CC)c(I)c1`: the molecule was called inactive.

With `CCCCC=O`, the molecule was classed as inactive.

With `Cc1[nH]nc2c1N=C(c1ccccc1Cl)c1cc([N+](=O)[O-])ccc1N2`, the AC50 is 9.48 µM (active).

In the case of `CCCCCCCCCCCCOS(=O)(=O)O`, the molecule was classed as inactive.

Consider `CN(C)CCOC(c1ccccc1)c1ccccc1`, for which the result was inactive.

In the case of `CS(=O)(=O)c1ccc([C@@H](CC2CCCC2)C(=O)Nc2cnccn2)cc1Cl`, the result was inactive.

For the molecule `CCC(C)c1ccccc1O` (stereo not given), the molecule was called inactive.

Consider `CCCCC(CC)C(=O)O` (stereo not given), for which the molecule was called inactive.

With `CN(Cc1cnc2nc(N)nc(N)c2n1)c1ccc(C(=O)N[C@@H](CCC(=O)O)C(=O)O)cc1`, the molecule was classed as inactive.

As for `O=C(c1ccccc1)c1ccccc1`, the molecule was called inactive.

For `OCC(CO)(CBr)CBr`, the call was inactive.
